The source of these data is PubChem BioAssay.

Broadly, the inhibition is the change of the read-out against control, counted positive when it falls. A word on the viability: it is the share of living cells, or the viability signal relative to a control.

Assay [1] has as its target 6-phosphogluconate dehydrogenase, decarboxylating (Homo sapiens) (UniProt P52209). Kind of assay: inhibition of human phosphogluconate dehydrogenase – biochemical, recombinant enzyme, NADPH absorbance, primary screen (AID 1159550;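 active means at least 20% inhibition of 6-phosphogluconate dehydrogenase activity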). Conditions: recombinant 6PGD, NADPH absorbance 341 nm; at 10 µM; stronger effect = higher value.
Assay [2] can be described thus: P. berghei load reduction in hepatocytes – cell-based, HepG2, luciferase luminescence, HepG2 viability, primary screen (AID 624349; in the data active means parasite load remaining mostly below about 12%, no sharp cut-off; inactive means mostly above about 10%;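 further: 100% = mean of DMSO negative control wells on the same plate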). Conditions: P. berghei liver stage in HepG2, luciferase luminescence, concentration not given here; parasite load remaining: stronger effect = lower value; viability: measured here: HepG2 viability without parasites.
The nature of assay [3]: signal quenchers or enhancers, Cy5 substrate/SSB – biochemical, NIH Clinical Collection, E. coli SSB, artefact control for HCV NS3 helicase inhibitor project (AID 743268; call rule not given here). The following applies: Cy5-oligo bound E. coli SSB, fluorescence interference.
Assay [4] relates to Hepatitis C virus NS3 helicase. Kind of assay: blockers of NS3h binding to DNA – biochemical, fluorescence polarization, NIH Clinical Collection, primary screen (AID 743270; call rule not given here). The following applies: NS3 helicase binding to Cy5-dT15 DNA, stronger effect = higher value, concentration not given here. On the technique in general: In fluorescence polarisation assays a small probe gives low polarisation when free and higher when bound to something large.

Assay [5] deals with Single-stranded DNA-binding protein (Escherichia coli (strain K12)) (UniProt P0AGE0). Kind of assay: SSB-ssDNA binding inhibitors – biochemical, fluorescence polarization, NIH Clinical Collection, counter-screen for HCV NS3 helicase inhibitor project (AID 743271; in the data active means inhibition above about 28%). The following applies: E. coli SSB-DNA binding, stronger effect = higher value, concentration not given here.
Assay [6] is described as follows: compounds distorting NS3 helicase fluorescence signal – biochemical, NIH Clinical Collection, artefact control for HCV NS3 helicase inhibitor project (AID 743272; call rule not given here;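 further: HCV NS3 helicase with a Cy5 labelled single stranded DNA probe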). The following applies: fluorescence interference counterscreen, HCV NS3 helicase assay; stronger effect = lower value.
A short description of assay [7]: modulation of C. elegans fzo-1 (AID 1259413; call rule not given here;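 further: fzo-1 mutant C. elegans worms in liquid wells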). The following applies: C. elegans fzo-1 modulator screen, mean read-out; stronger effect = higher value.
A short description of assay [8]: EMT-state selective cytotoxicity in co-culture – imaging, PC-3E GFP, TEM4-18 mCherry, primary screen (AID 1345086;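 active means compounds killing one labelled cell type while sparing the other, by normalised counts and ratio limits, not self-fluorescent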;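 on all read-outs here: cells exposed to compound for 72 h before imaging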;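 on red/green cell ratio (normalised): normalised mesenchymal count divided by normalised epithelial count so high means epithelial killing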). Conditions: PC-3E GFP / TEM4-18 mCherry co-culture, imaging cell counts, at 1 µM; for red/green cell ratio (normalised): actives lie on both sides, counts scaled to control wells, 1 = unselective.
Assay [9] in a line: viability loss with induced miR-34 in A549 – imaging, A549 dox-inducible miR-34, nuclei and caspase counts, primary screen (AID 1347080;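 active means compounds whose cell count with miR-34 switched on is under 0.7 times the count with it off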). Conditions: A549 miR-34 inducible, Hoechst nuclei count, 48 h.
The nature of assay [10]: MELAS cybrid and Rieske KO viability enhancers – cell-based, MELAS cybrids, Rieske KO mouse fibroblasts, CellTiter-Glo, primary screen (AID 1508586;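 active means mean z-score across replicates of 1.96 or higher in either the MELAS or the Rieske mutant cell line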;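 further: z relative to plate mean and SD of compound and empty wells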). Conditions: low glucose. For orientation: Cellular ATP, detected with luciferase, serves as a proxy for viable cell number.
Assay [11] concerns the target NAD(+) hydrolase SARM1 (Homo sapiens) (UniProt Q6SZW1). Kind of assay: blocking NAD cleavage by SARM1 SAM-TIR – cell lysate, NAD-Glo luminescence (AID 1508614;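 active means compound whose remaining NAD level is above about 45 nM, limit read from the data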). The following applies: SAM-TIR HEK293T lysate NADase, at 1 µM, stronger effect = higher value.
In assay [12] the target is Mitogen-activated protein kinase 7 (Homo sapiens) (UniProt Q13164). Description: Gal4-ERK5 driven luciferase induction – cell-based, HTS, primary screen (AID 1508626;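 active means luciferase signal above three times the same-plate solvent-only control wells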;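 further: luciferase driven by Gal4-ERK5 fusion binding five Gal4 sites before minimal TATA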). Conditions: HeLa Gal4-ERK5 transactivation, 18 h, at 5 µM, stronger effect = higher value.
Chain of Mitogen-activated protein kinase 7 (Homo sapiens) (Q13164 whole entry, looked up, the tested form may be a part): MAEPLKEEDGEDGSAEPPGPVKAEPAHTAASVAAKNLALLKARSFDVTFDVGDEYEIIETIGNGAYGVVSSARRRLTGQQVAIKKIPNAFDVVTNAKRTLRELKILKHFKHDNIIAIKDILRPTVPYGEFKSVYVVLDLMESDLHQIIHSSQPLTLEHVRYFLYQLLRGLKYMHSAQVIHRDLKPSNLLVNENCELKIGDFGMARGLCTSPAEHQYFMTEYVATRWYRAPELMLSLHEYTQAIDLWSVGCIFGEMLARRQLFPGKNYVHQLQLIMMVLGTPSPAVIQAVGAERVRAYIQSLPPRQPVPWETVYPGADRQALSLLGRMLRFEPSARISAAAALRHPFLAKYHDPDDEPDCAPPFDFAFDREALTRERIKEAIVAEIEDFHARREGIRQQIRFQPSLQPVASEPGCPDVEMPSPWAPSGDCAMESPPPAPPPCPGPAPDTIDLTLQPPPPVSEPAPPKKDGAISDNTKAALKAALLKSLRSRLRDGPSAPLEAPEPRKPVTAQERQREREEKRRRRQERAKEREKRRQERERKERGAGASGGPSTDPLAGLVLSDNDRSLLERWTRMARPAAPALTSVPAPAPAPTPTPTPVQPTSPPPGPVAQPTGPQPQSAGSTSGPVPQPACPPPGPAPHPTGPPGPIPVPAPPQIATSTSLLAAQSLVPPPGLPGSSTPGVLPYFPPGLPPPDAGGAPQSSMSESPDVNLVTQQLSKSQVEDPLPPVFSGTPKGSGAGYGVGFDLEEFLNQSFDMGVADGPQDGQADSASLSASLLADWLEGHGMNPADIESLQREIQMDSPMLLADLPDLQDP
A further assay deals with F380Y. Kind of assay: BK channel mutant inhibitors and activators – cell-based, U2OS BacMam, thallium flux, beta subunits, selectivity assay, profiling panel (AID 1259406).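 Further: initial slope of Thallos dye fluorescence rise after thallium is added; log ratio against the mean of 0.3% DMSO vehicle wells on the same plate.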 The following applies: U2OS BacMam BK variants, at 30 µM.
Another assay concerns F380Y/beta2Delta. The assay is described as above. The following applies: U2OS BacMam BK variants, at 30 µM.
The target of assay [13] is Calcium-activated potassium channel subunit alpha-1 (Homo sapiens) + Leucine-rich repeat-containing protein 26 (Homo sapiens) (UniProt Q12791+Q2I0M4). The description is as above. The following applies: U2OS BacMam BK variants, F380Y/Slo1WT/gamma1, at 30 µM.
Chain of Calcium-activated potassium channel subunit alpha-1 (Homo sapiens) + Leucine-rich repeat-containing protein 26 (Homo sapiens) (Q2I0M4 whole entry, looked up, one chain of several): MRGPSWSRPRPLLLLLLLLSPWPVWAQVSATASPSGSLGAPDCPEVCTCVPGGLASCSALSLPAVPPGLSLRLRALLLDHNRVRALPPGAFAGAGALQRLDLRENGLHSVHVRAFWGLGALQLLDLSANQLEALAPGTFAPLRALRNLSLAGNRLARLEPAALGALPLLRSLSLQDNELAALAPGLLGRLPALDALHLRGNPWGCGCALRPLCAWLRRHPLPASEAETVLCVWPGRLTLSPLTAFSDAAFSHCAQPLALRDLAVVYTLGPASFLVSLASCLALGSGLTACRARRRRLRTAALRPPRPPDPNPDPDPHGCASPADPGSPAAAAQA
The next assay has as its system R275C. Described as above. The following applies: U2OS BacMam BK variants, at 30 µM.
The subject of another assay is R275C/beta1. Described as above. Conditions: U2OS BacMam BK variants, at 30 µM.
Another assay has as its system R275C/beta2Delta. The assay is described as above. The following applies: U2OS BacMam BK variants, at 30 µM.
The nature of assay [14]: galactose survival enhancers in mitochondrial complex I cybrids – cell-based, galactose medium, ATP luminescence, primary screen (AID 1645843;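 active means z-score of at least 1.8 in each of two replicates, scored against plate mean and spread of sample wells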;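 further: positive z means more ATP and so rescue of galactose-driven cybrid death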). Conditions: complex I mutant cybrid cells, 72 h, stronger effect = higher value.
The mark [15] stands for this setting: measured here: epithelial PC-3E GFP cell survival.
The mark [16] stands for this setting: measured here: mesenchymal TEM4-18 mCherry cell survival.
Where [17] appears, read: stronger effect = lower value, cell number ratio, induced over uninduced.
Setting [18] is: measured here: relative caspase fold change +Dox/-Dox.
[19] abbreviates: measured here: total cells with miR-34 induction, stronger effect = lower value.
[20] abbreviates: measured here: total cells without miR-34 induction.
Where [21] appears, read: MELAS cybrid survival, CellTiter-Glo 48 h, stronger effect = higher value.
[22] abbreviates: Rieske KO mouse fibroblast survival, CellTiter-Glo 72 h.

Values joined by “and” are separate entries in the source; they are usually repeats but may differ in a detail not shown here. Identical values can stand only once. Active and inactive are the calls of the source.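 How the source made its calls, unless noted: active means thallium flux through the channel raised or lowered by more than 3 SD from vehicle-only wells, actives on both sides; inactive means the rest.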

Chain of 6-phosphogluconate dehydrogenase, decarboxylating (Homo sapiens) (P52209 whole entry, looked up): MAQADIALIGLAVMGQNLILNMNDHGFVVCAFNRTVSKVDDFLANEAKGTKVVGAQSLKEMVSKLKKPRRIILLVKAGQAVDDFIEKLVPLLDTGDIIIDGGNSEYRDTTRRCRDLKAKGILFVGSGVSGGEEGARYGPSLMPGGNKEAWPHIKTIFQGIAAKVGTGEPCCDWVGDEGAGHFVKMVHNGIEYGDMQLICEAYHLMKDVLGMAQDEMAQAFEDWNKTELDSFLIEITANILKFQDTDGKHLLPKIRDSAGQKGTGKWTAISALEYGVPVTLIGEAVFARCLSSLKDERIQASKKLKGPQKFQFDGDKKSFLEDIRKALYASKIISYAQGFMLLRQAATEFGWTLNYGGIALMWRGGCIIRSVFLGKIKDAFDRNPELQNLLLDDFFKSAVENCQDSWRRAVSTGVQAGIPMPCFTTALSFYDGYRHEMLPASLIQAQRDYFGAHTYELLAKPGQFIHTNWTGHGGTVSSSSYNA
Chain of NAD(+) hydrolase SARM1 (Homo sapiens) (Q6SZW1 whole entry, looked up, the tested form may be a part): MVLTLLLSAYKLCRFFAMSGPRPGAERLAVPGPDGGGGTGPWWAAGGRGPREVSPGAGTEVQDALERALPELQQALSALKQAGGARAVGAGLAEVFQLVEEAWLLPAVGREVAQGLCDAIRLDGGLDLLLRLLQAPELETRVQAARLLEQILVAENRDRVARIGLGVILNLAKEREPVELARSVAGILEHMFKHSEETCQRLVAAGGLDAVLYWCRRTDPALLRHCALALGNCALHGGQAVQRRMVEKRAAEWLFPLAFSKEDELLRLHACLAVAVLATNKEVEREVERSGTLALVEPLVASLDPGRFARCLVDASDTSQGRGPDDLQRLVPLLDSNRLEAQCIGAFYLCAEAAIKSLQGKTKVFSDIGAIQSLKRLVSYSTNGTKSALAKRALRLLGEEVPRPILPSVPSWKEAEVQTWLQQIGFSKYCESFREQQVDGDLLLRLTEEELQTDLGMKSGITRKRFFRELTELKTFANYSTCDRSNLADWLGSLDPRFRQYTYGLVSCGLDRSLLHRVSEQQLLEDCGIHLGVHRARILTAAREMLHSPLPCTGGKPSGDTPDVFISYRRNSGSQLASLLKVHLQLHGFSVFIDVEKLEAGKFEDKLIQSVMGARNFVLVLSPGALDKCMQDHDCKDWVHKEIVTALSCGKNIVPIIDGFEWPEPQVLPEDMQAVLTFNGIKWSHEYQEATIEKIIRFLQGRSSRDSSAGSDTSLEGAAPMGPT

For the compound `CC(=O)OC1CC2C(C)(C)C(=O)C=CC2(C)C2CCC3(C)C(c4ccoc4)OC(=O)C4OC43C12C` (configuration not stated), in assay [1], the inhibition was -18.7% (inactive).
On the same count and under the same terms, then `N[C@@H](COCc1ccccc1)C(=O)O`, with 3.6% (inactive); and `CC(C)=CCc1c(O)cc(C)oc1=O`, with -5.39% (inactive); and `COc1cc(O)cc(/C=C/c2ccccc2)c1`, with 10.9% (inactive).
For the compound `CCCCC(=O)N(Cc1ccc(-c2ccccc2-c2nn[nH]n2)cc1)[C@H](C(=O)O)C(C)C`, the parasite load remaining in [2] is 147% (inactive) and 47.5% (inactive) and 92.3% (inactive). The viability in assay [2] was 89.7% and 98.7% and 73.8%. In addition, the fluorescence ratio in [3] is 1.07 (inactive); in [6] it was 1.05 (inactive). Moreover, the inhibition in [4] was 4.36% (inactive); in assay [5] it was 4.52% (inactive); in [1], -2.51% (inactive). In addition, the mean signal in assay [7] is 250 (inactive). The red/green cell ratio (normalised) in assay [8] was 1.14 (inactive). The normalised cell number in assay [8] (setting [15]) amounted to 1.14; in assay [8] (setting [16]), 1.3. The fold change was 0.954 (inactive) and 0.853 (inactive) in assay [9] (setting [17]); 0.477 and 2.43 in assay [9] (setting [18]). In addition, the cell count in [9] (setting [19]) is 8040 and 10600; in [9] (setting [20]), 8430 and 12500. For the same compound, the z-score is 0.123 (inactive) and -0.397 (inactive) in assay [10] (setting [21]); 0.0466 and -1.21 in assay [10] (setting [22]). Also, the remaining NAD in assay [11] was 10 nM (inactive). Also, the luciferase signal in [12] was 56 AU (inactive). Also, the log fold change Tl+ flux is 0.0751 (inactive) in the assay with F380Y; 0.0113 (inactive) in the assay on F380Y/beta2Delta; 0.0422 (inactive) in assay [13]; -0.0315 (inactive) in the assay with R275C; 0.0112 (inactive) with R275C/beta1; 0.014 (inactive) in the assay with R275C/beta2Delta.
`C=C1CCC(=O)C(C)CCC2C1CC2(C)C` (configuration not stated): the inhibition in assay [1] was 14.7% (inactive).
Regarding `COC1=CC(=O)C(O)=C/C1=C/C=C/c1ccccc1`, the inhibition in [1] is 4.47% (inactive).
The same measure, in the same setting: then `CC(=O)OC1CCC2(C)C(CC(OC(C)=O)C3(C)C2CCC2(C)C(c4ccoc4)OC(=O)C4OC423)C1(C)C` (configuration not stated), with -7.87% (inactive).
The same measure, in the same setting: next, `CC(=O)OCC(=O)[C@@]1(O)CC[C@H]2[C@@H]3CC[C@@H]4C[C@H](OC(C)=O)CC[C@]4(C)[C@H]3C(=O)C[C@@]21C`: 4.42% (inactive).
For the compound `CC[C@H]1OC(=O)[C@H](C)[C@@H](O[C@H]2C[C@@](C)(OC)[C@@H](O)[C@H](C)O2)[C@H](C)[C@@H](O[C@@H]2O[C@H](C)C[C@H](N(C)C)[C@H]2O)[C@](C)(OC)C[C@@H](C)C(=O)[C@H](C)[C@@H](O)[C@]1(C)O`, the figures for the fluorescence ratio in assay [3] and in [6] were 1.06 (inactive) and 0.99 (inactive), respectively. For the same compound, the values for the inhibition in assay [4], in [5] and in [1] were -0.4% (inactive), -3.18% (inactive) and 2.59% (inactive), respectively. In addition, the mean signal in assay [7] was 229 (inactive). The red/green cell ratio (normalised) in assay [8] was 0.75 (inactive). Besides, the values for the normalised cell number in [8] (setting [15]) and in [8] (setting [16]) were 1.39 and 1.04, respectively. The fold change in [9] (setting [17]) is 0.89 (inactive) and 0.856 (inactive); in assay [9] (setting [18]), 4.5 and 0.962. The cell count in assay [9] (setting [19]) was 11300 and 8870; in assay [9] (setting [20]), 12700 and 10400. Besides, the z-score was -0.605 (inactive) and -0.357 (inactive) in assay [10] (setting [21]); -0.647 and -0.657 in assay [10] (setting [22]); -0.33 (inactive) in assay [14]. The remaining NAD in [11] was 10 nM (inactive). In [12], the luciferase signal is 44 AU (inactive). For the same compound, the log fold change Tl+ flux in the assay with F380Y is 0.0307 (inactive); with F380Y/beta2Delta it was -0.0353 (inactive); in assay [13], -0.0843 (inactive); in the assay on R275C it was -0.104 (inactive); with R275C/beta1, -0.0277 (inactive); with R275C/beta2Delta it was 0.033 (inactive).
